Results: PubChem BioAssay AID504637 (National Center for Advancing Translational Sciences (NCATS), 2011)
Out of some 1,100 compounds screened, about 430 (39%) were called active. Another 44% or so got no clear call; they are omitted. Calls follow the shape of the dose curve; as a rule, active = well fitted inhibition curve with a large enough effect; inconclusive = small, poorly fitted or top-dose-only effect, or effect the other way; inactive = flat fitted curve, though single readings scatter. The set was probably picked from earlier hits. Only a selection was taken, and actives are over-represented in it overall.

The compounds below were run against ATP-dependent 6-phosphofructokinase (Trypanosoma brucei brucei) (UniProt O15648) (assay: Inhibitors of T. brucei phosphofructokinase: Hit Validation). Settings: purified T. brucei PFK, ADP-Glo luminescence, 45 min; series mostly up to 57.5 µM.
Text: NCGC Assay Overview: Various species of the protozoan family Trypanosomatidae are responsible for a range of serious human diseases in tropical and subtropical areas of the world. […] Many of the disorders caused by trypanosomatids are fatal if left untreated, but most currently used drugs are inefficient and toxic. […] Oxidative metabolism involving the mitochondrial tricarboxylic acid cycle and oxidative phosphorylation are repressed in these parasites, and recent RNA interference (RNAi) experiments have shown that even partial depletion of certain individual glycolytic enzymes can lead to the death of cultured parasites. One such glycolytic enzyme, phosphofructokinase (PFK), catalyzes the formation of fructose-1,6-bisphosphate (F1,6BP) and ADP from fructose-6-phosphate (F6P) and ATP, and in many metabolic circumstances makes an important contribution to the control of flux through the glycolytic pathway. As a specific glycolytic target, PFK is particularly attractive as it catalyzes the first irreversible step in glycolysis, and structural and kinetic studies have shown very substantial and essential differences from corresponding host enzymes, allowing for the discovery of parasite-selective inhibitors. The goal of this screen is to find small-molecule inhibitors of T. brucei PFK using a biochemical assay that measures PFK activity as a function of ADP production. A luminescence-based assay for T. brucei PFK activity has been developed which uses luciferase to detect production of ADP. Traditional luciferase-based nucleotide detection reagents rely on ATP production as a direct substrate for the luciferase reaction; however, PFK catalyzes the transfer of a phosphate from ATP to F6P, resulting in the net depletion of ATP. To directly measure the ADP product of the PFK reaction, we used the ADP-Glo detection kit (Promega), which utilizes two separate reactions to 1) deplete all remaining uncatalyzed ATP and 2) convert all remaining ADP to ATP, which is then detected through a traditional luciferase-coupled reaction. Compounds were screened as a concentration-titration series that ranged from 57uM to 0.7nM. 1. Verlinde, C.L., et al., Glycolysis as a target for the design of new anti-trypanosome drugs. Drug Resist Updat, 2001. 4(1): p. 50-65. 2. Albert, M.A., et al., Experimental and in silico analyses of glycolytic flux control in bloodstream form Trypanosoma brucei. J Biol Chem, 2005. 280(31): p. 28306-15. 3. […] J Mol Biol, 2009. 385(5): p. 1519-33. NIH Molecular Libraries Probe Production Network [MLPCN] NIH Chemical Genomics Center [NCGC] Grant: 1 R03 MH092153-01 PI Name: Malcolm Walkinshaw, University of Edinburgh
NCGC Assay Protocol Summary: Substrate buffer was dispensed into white, solid 1536-well plates at 3uL/well in 0.1M triethanolamine (TEA) buffer, pH 8.0, containing final concentrations of 5 mM MgCl2, 0.01% Tween20, 0.5 mM fructose-6-phosphate (F6P) and 0.1mM ATP. Then, 23 nL of compounds or DMSO were delivered to each well using a pin tool. One uL T. brucei PFK (0.1M TEA, 0.01% Tween20, 0.1% bovine serum albumin (BSA) and 1.25nM PFK, final concentrations) was then dispensed, and plates were incubated at room temperature for 45 min. The luminescent detection reagent, ADP-Glo (Promega), was then added in two steps: the first reagent, ADP-Glo (which converts remaining uncatalyzed ATP), was added at 2.5uL/well and incubated for ten minutes at room temperature, and the second component, Kinase Detection reagent (which converts ADP to ATP as a substrate for luciferase-based luminescence), was added immediately after at 5uL/well, followed by one final ten minute room temperature incubation. The plates were measured on a ViewLux plate reader for luminescent signal using a clear filter with a one second exposure. The %Activity was determined from the corrected luminescence values. […]
Also: nearly all actives have a fitted effect of over 60% in size.
Potency is read from the fitted curve at half-maximal effect.

Chain of ATP-dependent 6-phosphofructokinase (Trypanosoma brucei brucei) (O15648 whole entry, looked up): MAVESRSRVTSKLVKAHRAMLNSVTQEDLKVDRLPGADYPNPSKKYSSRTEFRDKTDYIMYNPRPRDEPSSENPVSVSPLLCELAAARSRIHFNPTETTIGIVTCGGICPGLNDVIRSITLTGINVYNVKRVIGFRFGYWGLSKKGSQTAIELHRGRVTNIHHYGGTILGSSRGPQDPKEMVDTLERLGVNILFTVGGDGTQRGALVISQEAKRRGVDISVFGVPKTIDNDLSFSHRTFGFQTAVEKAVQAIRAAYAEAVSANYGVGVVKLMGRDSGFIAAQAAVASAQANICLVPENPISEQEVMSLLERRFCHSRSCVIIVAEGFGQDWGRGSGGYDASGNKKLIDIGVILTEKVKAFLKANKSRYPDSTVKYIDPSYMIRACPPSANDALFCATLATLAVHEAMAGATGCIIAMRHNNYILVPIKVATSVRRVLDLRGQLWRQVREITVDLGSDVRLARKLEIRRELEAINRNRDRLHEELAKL

SMILES | Potency
COc1ccc(N/C=C(\C2OC(=O)c3ccccc32)[N+](=O)[O-])cc1 (configuration not stated) | inactive
COC(=O)CC(=O)N1CCN(c2ccc(Cl)c(Cl)c2)CC1 | 26.9 µM (active)
C=C1c2c(Cl)ccc(O)c2C(O)=C2C(=O)[C@]3(O)C(O)=C(C(N)=O)C(=O)[C@@H](N(C)C)[C@@H]3[C@@H](O)C12 (some centres not stated) | inactive
O=C(COC(=O)CCC(=O)c1cccs1)NCc1ccco1 | inactive
O=C(CSc1nc(O)c(Cc2ccccc2)c(=O)[nH]1)Nc1nc2c(s1)CCCC2 | 16.9 µM (active)
Cc1ccc(-c2nn(-c3ccccc3)cc2/C=C2\SC(=S)N(CCCCCC(=O)O)C2=O)o1 | 30.1 µM (active)
Cc1c(C)c2ccc(OCC(=O)N3CCN(c4cccc(Cl)c4)CC3)cc2oc1=O | 8.49 µM (active)
Cc1nc(N)nc(SCc2ccc([N+](=O)[O-])cc2)c1N | 19 µM (active)
O=C(Cc1ccc(Cl)c(Cl)c1)Nc1ccc(SC(F)F)cc1 | 23.9 µM (active)
Cc1ccc(NC(=O)c2cc(-c3ccc(C)o3)nc3ccccc23)nc1 | 12 µM (active)
Cn1nnnc1NCc1ccc(Cl)c(Cl)c1 | 23.9 µM (active)
Cc1cccc(-n2c(N)c(C(=O)N3CCN(C)CC3)sc2=S)c1 | 13.5 µM (active)
O=C(NCc1ccc(Cl)c(Cl)c1)c1cccnc1 | 26.9 µM (active)
O=c1[nH]c(=S)[nH]c2[nH]c(=S)[nH]c12 | 1.9 µM (active)
Cc1ccc(CC(=O)Nc2ccc(S(=O)(=O)N3CCOCC3)cc2)cc1C | inactive
Cc1nn(Cc2ccc(Cl)c(Cl)c2)c(C)c1NC(=O)c1cc(C2CC2)on1 | 12 µM (active)

SMILES | Potency
Cn1sc(=O)c2cc(S(=O)(=O)NC3CC3)ccc21 | 21.3 µM (active)
O=C1CSC(=S)N1c1ccc(Cl)c(Cl)c1 | inactive
CCn1nc(C(=O)NNS(=O)(=O)c2cc(/C=C/C(=O)O)cc(OC)c2OC)c2ccccc2c1=O | inactive
O=c1[nH]c2ccccc2n2c(-c3ccccc3)nnc12 | 13.5 µM (active)
FC(F)(F)C1CCCN(c2nsc3ccccc23)C1 (configuration not stated) | 4.26 µM (active)
C=CC1=C(C(=O)O)N2C(=O)[C@@H](NC(=O)/C(=N\OCC(=O)O)c3csc(N)n3)[C@H]2SC1 | 4.26 µM (active)
Cc1ccccc1CN1C[C@@H]2C[C@@H](c3cn(C)nc3-c3ccccc3)N3CCC[C@@]23C1=O | inactive
N#Cc1cccc(CSc2ncnc(N)n2)c1 | 26.9 µM (active)
OCCN1CCN(C(=S)c2ccc(-c3ccccc3)cc2)CC1 | 26.9 µM (active)
O=[N+]([O-])/C=C/c1ccc2c(ccn2Cc2ccccc2)c1 | 23.9 µM (active)
O=[N+]([O-])c1c(NCCO)cc(Sc2nc3ccccc3s2)c2nonc12 | 1.51 µM (active)
O=C(Cc1ccc([N+](=O)[O-])cc1)N/N=C/c1ccco1 | 23.9 µM (active)
CC(C)(C)c1nnc(NC(=O)C2c3ccccc3Oc3ccccc32)s1 | 26.9 µM (active)
C=C(C)C(=O)Nc1cccc(C2=NOC3(C2)C[C@H](C(N)=O)N(C(=O)C(c2ccccc2)c2ccccc2)C3)c1 (some centres not stated) | 1.9 µM (active)
O=C1CSC(=S)N1/N=C/c1ccc(O)c([N+](=O)[O-])c1 | inactive
O=c1ccnc(Nc2ccc(Cl)cc2)[nH]1 | 30.1 µM (active)
